What was measured:
Test in all cases: PBM binding z-score (relative to random genomic background probes); higher = stronger binding; sequences stand for … in GC…GCGATTGACAGCGTAGAATGAAGG
[1] = test system: PPARg:RXRa DBDmut IVT, anti-RXR (DBD mutation: RXRa K156A/R161A, NR concentration 270 nM, RXRa partner concentration 90 nM)
In short: (§1)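 Custom Agilent 4×180K protein-binding microarrays carried double-stranded probes. Their 34-nt variable regions held direct-repeat seeds, single-nucleotide variants, half-site ablations and random human genomic background sequences. Arrays were incubated 1 h with ligand-free nuclear receptor dimers in PBS pH 7.4, 2% milk, 0.02% Triton X-100, 1 mM DTT, 0.2 mg/mL BSA and 0.4 mg/ml salmon testes DNA. Antibodies against each partner (one per run) detected binding, and scanned fluorescence was regression-normalized. Binding z-scores use random background probes as reference.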

[2] = test system: PPARg:RXRa IVT, anti-PPARg (NR concentration 270 nM, RXRa partner concentration 90 nM)
In short: as §1

[3] = test system: PPARg DBDmut:RXRa IVT, anti-PPARg (DBD mutation: PPARg1 K132A/R137A, NR concentration 270 nM, RXRa partner concentration 90 nM)
In short: as §1

[4] = test system: PPARg DBDmut IVT, anti-PPARg (DBD mutation: PPARg1 K132A/R137A, NR concentration 270 nM)
In short: as §1

[5] = test system: PPARg homodimer (NR concentration 180 nM)
In short: as §1

[6] = test system: PXR:RXRa (NR concentration 270 nM, RXRa partner concentration 90 nM)
In short: as §1

[7] = test system: PXR homodimer (NR concentration 270 nM)
In short: as §1

[8] = test system: RARa:RXR (NR concentration 270 nM, RXRa partner concentration 90 nM)
In short: as §1

[9] = test system: RARa homodimer (NR concentration 270 nM)
In short: as §1

[10] = test system: RARb:RXRa (NR concentration 270 nM, RXRa partner concentration 90 nM)
In short: as §1

| Sequence | PBM binding z-score [1] | PBM binding z-score [2] | PBM binding z-score [3] | PBM binding z-score [4] | PBM binding z-score [5] | PBM binding z-score [6] | PBM binding z-score [7] | PBM binding z-score [8] | PBM binding z-score [9] | PBM binding z-score [10] |
| --- | --- | --- | --- | --- | --- | --- | --- | --- | --- | --- |
| TCTAGCAGGCCCGAGGGTCACTCAAGAGGTACGG | 0.262 | -0.284 | -0.445 | -0.801 | 0.169 | 1.35 | -0.577 | 2.07 | -0.992 | 1.94 |
| TCAAATAGGTAAAGGTGAAAGTCGAACGATATGA | 3.65 | 3.47 | 1.88 | 0.968 | 2.04 | 1.17 | 0.187 | 1.93 | 0.988 | 2.28 |
| CCTTACGGGTCACTCCAGGTTGTAGCATCGGAGT | 2.42 | 3.11 | 0.374 | 0.469 | 1.62 | 3.85 | -0.0202 | 3.84 | 0.553 | 3.65 |
| CCCATTAGTTGACCATAAGGGCAACCGAAGCTCG | -0.253 | 0.593 | 0.0546 | -0.0766 | 2.18 | 0.867 | 0.974 | 1.05 | 1.57 | 1.7 |
| ACTAGCAGGCCAAGTTTCGGTCACTCAAACAAAG | 0.73 | 0.753 | -0.762 | -0.738 | -0.0877 | -0.355 | -0.0865 | 0.0207 | -0.205 | 1.56 |
| ATGTGTAGGTTAGCTGGGGTCATTCAGACTAGGC | 2.74 | 3.09 | 1.93 | 2.25 | 3.23 | 6.41 | 5.39 | 6.36 | 2.17 | 3.25 |
| TCTTGTAGATCAGCAGATTAAGAAAGCTGGCCAA | 1.64 | -0.0378 | -0.256 | 0.452 | -0.374 | -0.148 | -0.568 | -0.157 | 0.205 | -0.229 |
| TCGGCTAGGTCAGTTGGTCAGCTAACGAGCTGCC | 1.62 | 1.9 | -0.718 | -0.778 | 0.3 | 0.186 | -0.113 | 0.266 | -0.561 | 3.52 |
| CCGACTGGGGCAGAAAGGTTTCCATACCATCCGG | 1.64 | 0.908 | -1.84 | -1.79 | -0.677 | -0.755 | -0.948 | -0.82 | -1.09 | 0.352 |
| ATTTCTAGGTAAAGTTCAGTGAAAGATCGATAGA | 4.75 | 4.3 | 2.07 | 2.14 | 2.58 | 2.41 | 2.25 | 1.36 | 2.45 | 2.95 |
| TAGCCTCGGTCAGATCGGGCCAGTATACGCTATA | -1.11 | -0.335 | -0.636 | -1.63 | -1.18 | -0.533 | -1.31 | -0.301 | -1.52 | 1.78 |
| GCAGACAGGTGAAACGCAGGCAACTCAGGGTGGC | 0.648 | 0.278 | -0.31 | -0.728 | -0.411 | -0.21 | -0.499 | 0.0177 | -0.602 | 0.594 |
| CCAGACAGCTGAAAGGTAACTCAGTCTGGTACGC | -0.0276 | -0.495 | -0.361 | -0.671 | -0.141 | -0.177 | -0.344 | 0.0105 | -0.368 | 0.0484 |
| GCTCCTAGGTCAACTGATGGTCAGCTAAAGCTCG | 4.98 | 3.97 | -0.903 | 0.266 | 2.06 | 2.28 | -0.577 | 3.53 | -0.186 | 4.35 |
| CCTAGTAGGTCAGGAGGTCACACACCGGATATGA | 7.03 | 7.47 | 1.73 | 1.02 | 4.99 | 4.94 | 1.33 | 6.63 | 3.21 | 4.72 |
| GCGACTGGGGCAAAGCAGGTTACCACAAGGTTGG | 4.37 | 3.9 | -0.49 | -1.47 | 0.0526 | 0.473 | -0.466 | 0.796 | -0.331 | 0.888 |
| TCTAGCAGGCCACAGGGTCACTCAAGAGGTACGG | 1.57 | 2.41 | 0.0342 | -1.16 | 1.75 | 2.71 | -0.163 | 3.42 | -0.568 | 2.63 |
| CGAACTAGGTCAGAACAGGACCGTGAAGGATGAT | 7.33 | 7.06 | 2.11 | 0.843 | 0.797 | 0.0175 | -0.758 | 0.594 | -0.383 | 2.73 |
| TCATATAGGTAAATGCTAGGTGAAACTCCGATCT | 4.38 | 2.75 | 0.957 | 1.1 | 0.711 | 0.57 | 0.499 | 0.959 | 0.953 | 0.548 |
| CGTCCAAGGTCAATGCTAGGTCAGTGAGAGCATT | 3.49 | 4.04 | 0.572 | -0.0566 | 6.21 | 5.05 | 2.93 | 6.05 | 1.51 | 5.23 |
| TCTGCTAGGTCAGTTGGTCAGGTAACGAGCTGCC | 2.56 | 3.24 | 0.0917 | 0.385 | 0.478 | 0.0993 | -0.744 | 0.735 | -0.871 | 3.3 |
| CTCCAAAGGTCGTGCTCAGGTGAGTATACCAAAC | 0.883 | 1.49 | -0.0777 | -0.509 | 2.56 | 3.53 | 0.561 | 4.78 | 0.196 | 4.08 |
| GCTTGTCGATCAAGGTTAAGAAAGACTAAGCTAA | -0.33 | 0.582 | 0.163 | 0.0381 | -0.626 | 0.592 | -0.652 | 0.89 | -0.654 | 0.682 |
| CGTCCAAGGGCATAGGAGGTCAGTGAAGACAGAT | 0.6 | 2.11 | -0.528 | -0.863 | 1.67 | 4.38 | 1.16 | 3 | 0.923 | 3.53 |

— the supplement of paper PMC6555819
